# Source: ChEMBL document CHEMBL3988442, “University of Dundee, Small-Polar-MMV Screening Library” (2021)
# Molecular target: T1, Methionyl-tRNA synthetase, putative (Leishmania donovani (strain BPK282A1)) (UniProt E9BF75)
# T1 sequence (whole entry): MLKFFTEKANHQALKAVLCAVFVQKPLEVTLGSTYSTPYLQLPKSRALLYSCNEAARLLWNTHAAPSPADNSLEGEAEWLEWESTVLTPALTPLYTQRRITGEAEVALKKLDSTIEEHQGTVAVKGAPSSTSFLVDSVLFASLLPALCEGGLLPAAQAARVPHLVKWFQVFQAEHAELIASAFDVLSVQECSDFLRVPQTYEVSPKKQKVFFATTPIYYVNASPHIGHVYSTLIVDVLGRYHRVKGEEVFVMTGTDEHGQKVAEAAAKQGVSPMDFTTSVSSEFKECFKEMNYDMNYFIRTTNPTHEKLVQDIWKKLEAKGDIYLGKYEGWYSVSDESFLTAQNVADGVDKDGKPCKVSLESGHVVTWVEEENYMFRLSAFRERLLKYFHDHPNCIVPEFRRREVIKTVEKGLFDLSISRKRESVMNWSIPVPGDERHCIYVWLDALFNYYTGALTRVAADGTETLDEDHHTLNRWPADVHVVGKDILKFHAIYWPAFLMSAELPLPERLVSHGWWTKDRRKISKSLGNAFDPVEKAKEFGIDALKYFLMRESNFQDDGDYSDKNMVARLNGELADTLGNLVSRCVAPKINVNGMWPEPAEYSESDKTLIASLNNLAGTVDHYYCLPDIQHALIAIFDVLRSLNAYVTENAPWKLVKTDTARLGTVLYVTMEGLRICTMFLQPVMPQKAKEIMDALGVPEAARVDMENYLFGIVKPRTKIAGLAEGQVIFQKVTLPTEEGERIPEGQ
# Experiment: Leishmania donovani Methionine tRNA synthetase (LdMetRS):v7. Dose response assay
# Assay type: functional
# Set-up: conc 80 nM, time 150 minutes
smiles,measurement,setting,value
c1ccc(C2CCCN(c3cncc(-n4cccn4)n3)CC2)cc1 (stereo not given),PXC50,"BOTTOM 2.059841181, HILLSLOPE 1.067052754, MAX_EFFECT 60.46065259, TOP 100.0",4.15
same,PXC50,"BOTTOM 3.016481369, HILLSLOPE 1.023719455, MAX_EFFECT 53.04659498, TOP 100.0",4.01
same,PXC50,"BOTTOM -1.1240017, HILLSLOPE 1.127395441, MAX_EFFECT 50.23923445, TOP 100.0",4.01
same,PXC50,MAX_EFFECT 41.25412541,< 4
same,PXC50,MAX_EFFECT 41.30434783,< 4
Cc1nccn1CCCn1cncc1-c1ccc2c(c1)CCC(C)N2C (stereo not given),PXC50,"BOTTOM 4.710746105, HILLSLOPE 1.396694103, MAX_EFFECT 77.77777778, TOP 100.0",4.36
same,PXC50,"BOTTOM 4.776972445, HILLSLOPE 4.284267496, MAX_EFFECT 55.70469799, TOP 54.26344413",4.56
same,PXC50,"BOTTOM 5.773645077, HILLSLOPE 1.775302265, MAX_EFFECT 72.6169844, TOP 100.0",4.22
same,PXC50,MAX_EFFECT 2.857142857,< 4
same,PXC50,MAX_EFFECT 4.347826087,< 4
Cc1cc(C)n(-c2nc(NCCCO)c3c4c(sc3n2)CCCC4)n1,PXC50,"BOTTOM 0.694327114, HILLSLOPE 1.749821258, MAX_EFFECT 87.74703557, TOP 100.0",4.43
same,PXC50,"BOTTOM 1.783825543, HILLSLOPE 1.533717892, MAX_EFFECT 94.44444444, TOP 106.8963367",4.59
same,PXC50,"BOTTOM 1.928318756, HILLSLOPE 2.074005498, MAX_EFFECT 78.73015873, TOP 100.0",4.27
same,PXC50,"BOTTOM 4.876612539, HILLSLOPE 1.662902224, MAX_EFFECT 88.59060403, TOP 97.50762335",4.61
same,PXC50,"BOTTOM 5.143035966, HILLSLOPE 1.849282201, MAX_EFFECT 96.18717504, TOP 100.0",4.48
Oc1ccc(N(CCc2ccccc2)CCn2cncn2)cc1,PXC50,"BOTTOM 3.490457709, HILLSLOPE 3.448426001, MAX_EFFECT 80.53691275, TOP 87.69859371",4.3
same,PXC50,"BOTTOM 4.951266088, HILLSLOPE 3.910237354, MAX_EFFECT 63.19444444, TOP 100.0",4.05
same,PXC50,MAX_EFFECT 6.53907496,< 4
same,PXC50,MAX_EFFECT 12.85988484,< 4
same,PXC50,MAX_EFFECT 66.72443674,< 4
CS(=O)(=O)N1CCN(c2ccc3ccc(C(=O)NC4CC4)cn23)CC1,PXC50,"BOTTOM 0.676888483, HILLSLOPE 1.632295337, MAX_EFFECT 62.22222222, TOP 67.77025413",4.71
same,PXC50,"BOTTOM 0.960464126, HILLSLOPE 4.237364112, MAX_EFFECT 56.37583893, TOP 52.03393569",4.89
same,PXC50,"BOTTOM 1.708048652, HILLSLOPE 3.091987727, MAX_EFFECT 59.02777778, TOP 55.32905726",4.97
same,PXC50,"BOTTOM 3.037239637, HILLSLOPE 2.011804467, MAX_EFFECT 63.24110672, TOP 62.63598189",4.98
same,PXC50,"BOTTOM -1.02344126, HILLSLOPE 1.263595064, MAX_EFFECT 66.72443674, TOP 100.0",4.26
